Source: paper PMC10668032, “Altered binding affinity of SIX1-Q177R correlates with enhanced WNT5A and WNT pathway effector expression in Wilms tumor”
Whole data set: some 33,000 sequences, median “e-score” near -0.05, cut for the highest 2% near 0.38. Only a selection was taken, and the highest values are over-represented in it overall.

Target: T1, SIX1-Q177R homeodomain (human, UniProt Q15475 108-198, Q177R)
T1 sequence: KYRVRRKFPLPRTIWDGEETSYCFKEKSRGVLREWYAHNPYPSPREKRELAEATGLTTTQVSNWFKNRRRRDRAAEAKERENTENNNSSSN
Test: universal protein binding microarray; Universal all-10-mer PBM (8x60K, AMADID 030236), 300 nM GST-tagged protein, Alexa Fluor 488 anti-GST; buffer, salt, pH and temperature not stated (as in Berger); high values mean tight binding
Conditions: protein: ivt; tags: N-terminal GST; dsDNA, one strand shown
Summary of the method: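 After in vitro transcription/translation, GST-tagged homeodomains were quantified against a recombinant GST standard curve by anti-GST western blot. They were then placed in duplicate at 300 nM final concentration on universal 'all 10-mer' protein binding microarrays of 8×60K format.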

Row | Sequence | binding signal
1 | CACCAATG | 0.222 ± 0.00267 E-score
2 | ATACTACA | 0.257 ± 0.011 E-score
3 | AGATACCC | 0.278 ± 0.0188 E-score
4 | CACGGAGC | 0.163 ± 0.00672 E-score
5 | GAACACTA | 0.356 ± 0.0123 E-score
6 | AGTGATAC | 0.265 ± 0.0283 E-score
7 | CAGTGTAC | 0.4035 ± 0.00271 E-score
8 | ACACTTTA | 0.343 ± 0.037 E-score
9 | CACCGAAA | 0.329 ± 0.00917 E-score
10 | TACACTGA | 0.394 ± 0.0104 E-score
11 | CGTACACG | 0.405 ± 0.0112 E-score
12 | ACTGGATC | 0.155 ± 0.0197 E-score
13 | TATCGACA | 0.212 ± 0.0495 E-score
14 | ACGGGGTG | 0.338 ± 0.0174 E-score
15 | ACCCTTAC | 0.158 ± 0.0125 E-score
16 | GTTCCGGA | 0.175 ± 0.0199 E-score
17 | CCCCGAAA | 0.168 ± 0.0462 E-score
18 | CGGGTCTC | 0.207 ± 0.0182 E-score
19 | CACTGTGA | 0.177 ± 0.00305 E-score
20 | GTTCTACA | 0.239 ± 0.00598 E-score
21 | ACGACACT | 0.4277 ± 0.00127 E-score
22 | GGGTTTCA | 0.15 ± 0.00187 E-score
23 | AGTGTGAA | 0.276 ± 0.021 E-score
24 | GAGACACA | 0.241 ± 0.0428 E-score
25 | GGAGGACA | 0.246 ± 0.019 E-score

Row | Sequence | binding signal
26 | ACCCTTAG | 0.172 ± 0.00692 E-score
27 | AAACACAC | 0.344 ± 0.0104 E-score
28 | ACACTACA | 0.41 ± 0.0193 E-score
29 | AAGAGTTA | 0.172 ± 0.0103 E-score
30 | GAACACCC | 0.4707 ± 0.00185 E-score
31 | GGGTCTCA | 0.162 ± 0.0232 E-score
32 | CATAACAC | 0.426 ± 0.00624 E-score
33 | ACACCTTC | 0.46 ± 0.0107 E-score
34 | TGTAGACA | 0.2571 ± 0.000438 E-score
35 | CTCAGCAC | 0.185 ± 0.0185 E-score
36 | CACCCTTA | 0.263 ± 0.0167 E-score
37 | CACTAGCC | 0.177 ± 0.031 E-score
38 | GCCAACAC | 0.3693 ± 0.00257 E-score
39 | GAGTCACA | 0.26 E-score
40 | ACCCTGAG | 0.245 ± 0.0251 E-score
41 | ACGCACAC | 0.307 ± 0.0495 E-score
42 | ACACTCTG | 0.404 ± 0.00495 E-score
43 | CAGGGTGG | 0.161 ± 0.0171 E-score
44 | ACTACACC | 0.4877 ± 0.000997 E-score
45 | CAGGGTAA | 0.21 ± 0.00942 E-score
46 | CGGGTATA | 0.21 ± 0.00983 E-score
47 | ACCCACCA | 0.2 ± 0.00308 E-score
48 | GATCCCAC | 0.24 ± 0.0253 E-score
49 | TCTTGACA | 0.167 ± 0.0124 E-score
50 | CGTGAACC | 0.17 ± 0.0126 E-score

Row | Sequence | binding signal
51 | ACCCCCCC | 0.31 ± 0.0449 E-score
52 | GACGCCGA | 0.174 ± 0.0331 E-score
53 | ACGAGGGG | 0.208 ± 0.0082 E-score
54 | GCGTGTAC | 0.4393 ± 0.000926 E-score
55 | ACAACACC | 0.455 ± 0.00357 E-score
56 | TCCCCTAA | 0.172 ± 0.0106 E-score
57 | GACCCCTA | 0.203 ± 0.0141 E-score
58 | ACAAACAC | 0.379 ± 0.0204 E-score
59 | AACACGAG | 0.361 ± 0.00448 E-score
60 | ACACGTCA | 0.323 ± 0.0149 E-score
61 | ACACACTC | 0.314 ± 0.0291 E-score
62 | GACACCGA | 0.486 ± 0.00613 E-score
63 | CGTGATCC | 0.195 ± 0.0306 E-score
64 | GGGATCAA | 0.189 ± 0.0285 E-score
65 | ACGGTCTC | 0.153 ± 0.00373 E-score
66 | ATGTACCC | 0.19 ± 0.00303 E-score
67 | ACACAGTG | 0.259 ± 0.0202 E-score
68 | ACGTAATC | 0.186 ± 0.0139 E-score
69 | AGTGACTC | 0.193 ± 0.0365 E-score
70 | TACTCCCA | 0.16 ± 0.038 E-score
71 | GACACCGC | 0.487 ± 0.00552 E-score
72 | TCACTACA | 0.225 ± 0.0148 E-score
73 | AGGCACCA | 0.178 ± 0.0251 E-score
74 | CACGTGGA | 0.243 E-score
75 | ACGTGTCT | 0.337 ± 0.00126 E-score

Row | Sequence | binding signal
76 | TACCCGTA | 0.168 ± 0.00327 E-score
77 | AACACCAT | 0.457 ± 0.0053 E-score
78 | AGACACGG | 0.377 ± 0.019 E-score
79 | CCCGACGC | 0.151 ± 0.00346 E-score
80 | AAGTGTGG | 0.169 ± 0.00659 E-score
81 | AACACTAC | 0.381 ± 0.0184 E-score
82 | GTGTAGAA | 0.427 ± 0.0121 E-score
83 | CCCGCCAC | 0.195 ± 0.0268 E-score
84 | GCACCTCA | 0.162 ± 0.0144 E-score
85 | CGGGTACC | 0.16 ± 0.0136 E-score
86 | ACACCAAA | 0.4659 ± 0.00317 E-score
87 | CACCCCCC | 0.341 ± 0.0318 E-score
88 | GTCGAAAC | 0.182 ± 0.0154 E-score
89 | AGTAACCC | 0.201 ± 0.0162 E-score
90 | AAGTGTTG | 0.289 ± 0.02 E-score
91 | TCACACCA | 0.434 ± 0.00571 E-score
92 | ATACACCA | 0.47 ± 0.0019 E-score
93 | ACGAGTTA | 0.205 ± 0.00221 E-score
94 | GGTCGAAC | 0.22817 ± 0.00017 E-score
95 | GAGACACC | 0.462 ± 0.0147 E-score
96 | ACGCGGCG | 0.229 ± 0.0107 E-score
97 | GGGAGTCA | 0.221 ± 0.0066 E-score
98 | CGATGTAC | 0.254 ± 0.0159 E-score
99 | GTTTAAAC | 0.3445 ± 0.00099 E-score
100 | GGTGTTAA | 0.475 ± 0.00681 E-score

Row | Sequence | binding signal
101 | CAACACGG | 0.38 ± 0.0301 E-score
102 | AAAACACA | 0.188 ± 0.0109 E-score
103 | TGTGTTAA | 0.171 ± 0.00303 E-score
104 | CCCTCACG | 0.165 ± 0.0328 E-score
105 | GTCCGACA | 0.217 ± 0.042 E-score
106 | CGAGTATC | 0.158 ± 0.0391 E-score
107 | AACCGGGT | 0.218 ± 0.0414 E-score
108 | CTGAGCAC | 0.254 ± 0.0174 E-score
109 | CACCTTCC | 0.307 ± 0.017 E-score
110 | GACACGGA | 0.418 ± 0.0309 E-score
111 | CGGAACAC | 0.411 ± 0.0112 E-score
112 | AGTACACG | 0.4259 ± 0.00113 E-score
113 | AAACACCG | 0.4654 ± 0.00275 E-score
114 | CTCCTACA | 0.243 ± 0.0252 E-score
115 | AAGTCGTG | 0.169 ± 0.0361 E-score
116 | CCATAACA | 0.2144 ± 0.000806 E-score
117 | CAGTGTAG | 0.4232 ± 0.00358 E-score
118 | ACCCCGGG | 0.302 ± 0.0198 E-score
119 | CTAGATAC | 0.165 ± 0.0452 E-score
120 | CTAGGGTA | 0.236 ± 0.0217 E-score
121 | ACTCCTGC | 0.158 ± 0.00297 E-score
122 | CGGGTGTC | 0.487 ± 0.00672 E-score
123 | ACACTAGA | 0.318 ± 0.0323 E-score
124 | CACGGGAG | 0.17 ± 0.0204 E-score
125 | CACCTAGC | 0.168 ± 0.00559 E-score

Row | Sequence | binding signal
126 | CGTGTCGC | 0.44 ± 0.0199 E-score
127 | ACGGTGTG | 0.367 ± 0.0153 E-score
128 | ACACGCAG | 0.391 ± 0.00589 E-score
129 | GTGCCAAC | 0.156 ± 0.0339 E-score
130 | AGAGTACA | 0.186 ± 0.00263 E-score
131 | CACCACTC | 0.322 ± 0.00333 E-score
132 | CGGGGTTC | 0.201 ± 0.0287 E-score
133 | GCAACACC | 0.4669 ± 0.000587 E-score
134 | CGTGTGCA | 0.202 ± 0.0212 E-score
135 | TGGAAACA | 0.223 ± 0.0152 E-score
136 | ACACACAT | 0.201 ± 0.0773 E-score
137 | TATATATA | 0.181 ± 0.042 E-score
138 | ACACGAAA | 0.302 ± 0.0196 E-score
139 | ATCCACTC | 0.203 ± 0.0237 E-score
140 | GGATCATA | 0.184 ± 0.0113 E-score
141 | CACGCTGC | 0.293 ± 0.00561 E-score
142 | AGGTGCAC | 0.264 ± 0.00684 E-score
143 | GGAGTCAC | 0.3325 ± 0.00242 E-score
144 | GGCGATAC | 0.174 ± 0.0165 E-score
145 | TGTACACA | 0.353 ± 0.00919 E-score
146 | CAACCGTG | 0.187 ± 0.0215 E-score
147 | AGTGTAGC | 0.3944 ± 0.000672 E-score
148 | AGAGTATC | 0.238 ± 0.0465 E-score
149 | GTGTTGGA | 0.414 ± 0.0127 E-score
150 | AGACCCCT | 0.155 ± 0.0162 E-score

Row | Sequence | binding signal
151 | ACGCACCG | 0.177 ± 0.0273 E-score
152 | ACCATGAA | 0.1618 ± 0.00147 E-score
153 | CACGTTCA | 0.158 ± 0.0324 E-score
154 | CACGCAAC | 0.227 ± 0.0168 E-score
155 | GATCAACA | 0.206 ± 0.00474 E-score
156 | ACATACCC | 0.17 ± 0.00441 E-score
157 | GGTGACAC | 0.4718 ± 0.00406 E-score
158 | AGTACAAG | 0.205 ± 0.0236 E-score
159 | GTGTGAAC | 0.362 ± 0.00749 E-score
160 | GTGGTGCA | 0.189 ± 0.00669 E-score
161 | ACGCGGTG | 0.334 ± 0.012 E-score
162 | AGATGACA | 0.1652 ± 0.000311 E-score
163 | GATAACCC | 0.19 ± 0.0215 E-score
164 | CACCAAGG | 0.265 ± 0.0125 E-score
165 | CACGAACG | 0.207 ± 0.0299 E-score
166 | GGTATACA | 0.269 ± 0.00593 E-score
167 | AGGGGACA | 0.179 ± 0.0364 E-score
168 | CGTGTAGC | 0.416 ± 0.0198 E-score
169 | GAGAATAC | 0.194 ± 0.00365 E-score
170 | CACGTGAC | 0.258 ± 0.0152 E-score
171 | ACACAGCG | 0.1958 ± 0.00148 E-score
172 | GAGGGTAC | 0.183 ± 0.0122 E-score
